TGFb SMAD3 inh: blocks TGF-b signaling. HepG2 CAGA-GFP TGF-b/SMAD3 reporter, GFP fluorescence, 18 h; TGF-beta stimulated, 500 pg/mL final. actives 1.2% (n = 410,000). AID 588855. Potency, µM (top dose mostly 46.1 µM), for the others: at the highest dose activity, negative = inhibition, most hits filed as inhibitors; also: potency is read from the fitted curve at half-maximal effect; % is scaled to controls: 0 for no effect and ±100 for the full control effect; nearly all actives have a fitted effect of over 65% in size
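GFP signal (ex488/em500-530) from TGF-beta-stimulated HEPG2 CAGA-GFP cells, 500 pg/mL final, 18 h at 37 degrees C in DMEM plus 1% FBS, normalized to unstimulated and DMSO-stimulated controls.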
HepG2 viability: HepG2 cytotoxicity, counter-screen for TGF-b inhibitors; HepG2 CAGA-GFP viability, ATP luminescence, 18 h; Potency, µM (series often up to 46.1 µM), for inactives: top-dose activity change, negative = cytotoxicity, actives largely listed as cytotoxic; actives 0.76% (n = 410,000); also: potency is read from the fitted curve at half-maximal effect
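CellTiter-Glo luminescence gave cytotoxicity after 18 hours at 37 degrees C. The cells were HepG2 CAGA-GFP in 1% FBS DMEM, stimulated with 500 pg/mL TGF-beta after compound addition. %Activity was normalised to no-cell wells (complete cell-killing) and DMSO (no toxicity), and curves were fitted and classified.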
TDP1 cell CPT: growth inhibition of DT40 Tdp1-/-;hTDP1 cells with camptothecin (screen for TDP1 inhibitors). chicken DT40 Tdp1-/-;hTDP1 cells + 20 nM CPT, ATP luminescence, 48 h. Potency, µM (top dose mostly 46.2 µM), for inactives: top-dose activity change, negative = growth inhibition, most hits filed as inhibitors. actives 12% (n = 420,000); also: potency is read from the fitted curve at half-maximal effect; % is scaled to controls: 0 for no effect and ±100 for the full control effect; nearly all actives have a fitted effect of over 55% in size
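Cell growth measured by CellTiter-Glo luminescence after a minimum 48 h, 37 C compound exposure with 20 nM CPT in Tdp1-knockout DT40 cells stably expressing hTDP1, seeded 400/well; qHTS titration format.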
TDP1 cell noCPT: qHTS for Inhibitors of human tyrosyl-DNA phosphodiesterase 1 (TDP1): qHTS in cells in absence of CPT; Potency, µM (highest dose often 46.2 µM), for inactives: top-dose activity change, negative = growth inhibition, usual class: inhibitors; DT40 Tdp1-/- hTDP1 cells, no CPT, ATP luminescence, 48 h; actives 15% (n = 420,000); also: potency is read from the fitted curve at half-maximal effect; % is scaled to controls: 0 for no effect and ±100 for the full control effect; nearly all actives have a fitted effect of over 55% in size
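Readout: luminescence from CellTiter-Glo after 30 min in the dark at RT. Cells: DT40 Tdp1-/- with stable hTDP1, 400/well. Exposure: compounds alone, ≥48 hr, 37 °C.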
TDP1 inh: TDP1 (human) enzyme inhibition; AID 485290; recombinant TDP1, AlphaScreen DNA substrate cleavage; Potency, µM (series often up to 130 µM), for the others: top-dose activity change, negative = inhibition, actives largely listed as inhibitors; Q9NUW8; actives 0.28% (n = 350,000); also: potency is read from the fitted curve at half-maximal effect; % is scaled to controls: 0 for no effect and ±100 for the full control effect; nearly all actives have a fitted effect of over 40% in size
Target sequence (Q9NUW8 whole entry, looked up): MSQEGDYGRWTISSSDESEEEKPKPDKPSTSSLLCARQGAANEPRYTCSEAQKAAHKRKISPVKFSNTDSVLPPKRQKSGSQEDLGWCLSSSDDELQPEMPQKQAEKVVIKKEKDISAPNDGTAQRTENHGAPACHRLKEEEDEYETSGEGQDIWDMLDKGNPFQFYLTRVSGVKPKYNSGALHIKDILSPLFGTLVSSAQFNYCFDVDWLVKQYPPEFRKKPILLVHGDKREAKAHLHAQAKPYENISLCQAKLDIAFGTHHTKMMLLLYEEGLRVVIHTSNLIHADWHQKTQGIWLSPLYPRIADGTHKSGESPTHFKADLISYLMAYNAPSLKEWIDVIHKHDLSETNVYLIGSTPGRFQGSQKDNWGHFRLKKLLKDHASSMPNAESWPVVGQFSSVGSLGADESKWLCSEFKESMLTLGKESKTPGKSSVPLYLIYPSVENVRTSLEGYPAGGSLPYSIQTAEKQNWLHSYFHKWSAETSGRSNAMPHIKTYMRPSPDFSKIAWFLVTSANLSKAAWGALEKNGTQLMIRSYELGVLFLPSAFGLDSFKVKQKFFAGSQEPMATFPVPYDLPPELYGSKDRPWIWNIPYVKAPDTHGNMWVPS
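Enzyme-compound mixtures sat 15 min at room temperature, followed by a 5 min reaction with 15 nM final substrate and 10 min with AlphaScreen beads. Recombinant human Tdp1 was used at 1 nM final.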
IL-1B inflam inh: inhibitors of inflammasome signaling (IL-1 beta secretion) | THP-1 LPS/ATP IL-1B secretion, AlphaLISA, 16 h; active compounds read low | activity change, % at 57.5 µM | actives 4.7% (n = 360,000); in the data active = activity change below about -50%; inconclusive = mostly about -30% to -49%; also: % is scaled to controls: 0 for no effect and ±100 for the full control effect
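Secreted IL-1B measured by AlphaLISA bead assay after 16 h compound exposure of THP-1 cells; compounds (final up to 57.5 uM) added 1 h before LPS (250 ng/mL) and ATP (1.25 mM) stimulation; lower signal means less secretion.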
Numbers without * were called inactive; u = inconclusive; x = not tested or not shown; [ ] = dose if it differs, or a comment. In the library only some 18% were active in any assay of this set; here they are far more common. Unless noted, calls follow the shape of the dose curve; as a rule, active = well fitted curve in the direction sought with a large enough effect; inconclusive = small, poorly fitted or top-dose-only effect, or another doubt; inactive = no such curve, though single readings can be large; an effect the other way counts as inactive or inconclusive.

SMILES	TGFb SMAD3 inh	HepG2 viability	TDP1 cell CPT	TDP1 cell noCPT	TDP1 inh	IL-1B inflam inh
CCN1C(=O)/C(=C\c2cn(CCC#N)nc2-c2ccc(F)cc2)SC1=S	8%	-1%	u	-29%	8%	-24
CN(Cc1c(C(=O)N/N=C/c2cccc(O)c2)nnn1-c1nonc1N)C1CCCCC1	-2%	-34%	-8%	-11%	-7%	-1
COc1cc(-c2ccno2)ccc1S(=O)(=O)N1CCN(c2cccc(Cl)c2)CC1	u	-26%	23µM*	u	0%	x
O=C(CNC(=O)c1cc(-c2ccccc2)nn1-c1ccccc1)Nc1ccccc1Br	5%	1%	u	u	x	38
CCOc1ccc(C(=O)N/N=C(\c2ccccc2)c2ccccn2)cc1	u	-37%	2.1µM*	2.9µM*	10%	-100*
Cc1ccccc1C(=O)N(CC(=O)Nc1sc(C)c(C)c1C(N)=O)C1CCCC1	15%	-25%	u	15µM*	-3%	6
COc1ccccc1-c1cnn2c(NCCc3ccccc3)cc(C)nc12	35%	15%	4%	u	x	u
O=C(/C=C/c1ccc2c(c1)OCO2)NCCSCc1ccc(Cl)cc1Cl	-26%	25%	u	u	0%	-74*
Cc1ccc2nc3c(cc(C(=O)NC4CCCCC4)c(=N)n3C3CCCCC3)c(=O)n2c1	7%	-8%	u	15µM*	4%	6
O=C(CNCC1(N2CCOCC2)CCCCC1)Nc1ccc(Cl)cc1	-3%	-2%	-2%	-9%	3%	-16
COc1cccc(Cn2c(C(C)n3c(C)nc4ccccc43)nc3ccccc32)c1 (stereo not given)	x	x	u	12µM*	x	21
CCC(CC)C(=O)Nc1cccc(-c2nc3ncccn3c2C)c1	1%	3%	-11%	-28%	8%	x
CCOc1ccc(NC(=O)CNC(=O)c2nn(-c3ccc(OC)cc3)c(=O)c3ccccc23)cc1	6%	-19%	-23%	12µM*	6%	91
COc1ccc(CCNC(=O)CSCc2nc(-c3cccc(C)c3)oc2C)cc1OC	u	-21%	21µM*	u	7%	x
CC(=O)Nc1ccc(Nc2nc3ccccc3n3cnnc23)cc1	7%	9%	-8%	-6%	x	-2
Cc1ccc(NS(=O)(=O)c2cc(OCC(N)=O)c(C)cc2Cl)cc1C	-10%	-18%	20µM*	u	5%	31
CCCCC1CCC(C(=O)NCC(c2ccco2)N2CCOCC2)CC1 (stereo not given)	x	x	x	x	0%	x
CCC(=O)N1CCc2cc(S(=O)(=O)NC(Cc3ccccc3)C(=O)NCc3ccc(F)cc3)ccc21 (stereo not given)	20%	-2%	-29%	-30%	-2%	x
COC(=O)c1ccccc1NC(=O)c1ccccc1OC	-5%	-2%	-8%	-25%	0%	0
O=C(O)CN(CC(=O)O)CC1=CC2C(=CC1=O)Oc1cc(O)c(CN(CC(=O)O)CC(=O)O)cc1C21OC(=O)c2ccccc21 (stereo not given)	x	x	-21%	u	x	x
CCOc1ccc2nc(N(CCCN(C)C)C(=O)c3ccc(S(=O)(=O)N4CCCC4)cc3)sc2c1	-13%	-49%	u	-29%	8%	0
CC(C)(C)c1ccc(CC(=O)N2CCC2(C)C(=O)Nc2cccc3ccccc23)cc1 (stereo not given)	u	-35%	u	u	x	12
Cc1ccc(-n2nnnc2C(Cl)(Cl)c2nnnn2-c2ccc(C)cc2)cc1	-3%	-31%	2.9µM*	2.6µM*	7%	-78*
CC(NC(=O)CN(C)CC(=O)Nc1ccc(Cl)cc1)c1ccc(F)cc1 (stereo not given)	u	-26%	u	18µM*	-1%	u
CCn1cc2nc(SCc3cc(C)ccc3C)n(CCc3ccccc3)c(=O)c2n1	-34%	-4%	21µM*	18µM*	3%	x
SMILES	TGFb SMAD3 inh	HepG2 viability	TDP1 cell CPT	TDP1 cell noCPT	TDP1 inh	IL-1B inflam inh
O=C1OC[C@@H]2CCCN2C(=O)[C@@H](CC(=O)N(CCO)Cc2ccccc2)C/C=C\C[C@H]1Cc1ccc(F)cc1	-27%	-18%	u	15µM*	1%	-17
CCCc1nc2c(=O)n(C)c(=O)nc-2n(C)n1	1.1µM*	1.1µM*	1.6µM*	1.2µM*	6%	-106*
CCn1cnc2scc(-c3ccc(OC)cc3)c2c1=O	-4%	-31%	-24%	7%	0%	u
COCCSc1ccccc1C(=O)Nc1ccc([N+](=O)[O-])cc1OC	-13%	-31%	u	23µM*	5%	-2
C=CCc1c(C)nc2c(OC)cccc2c1Cl	u	-1%	u	u	1%	16
CCCCNC(=O)c1ccc2c(c1)NC(=O)C(CS(=O)(=O)Cc1ccc(F)cc1Cl)N2 (stereo not given)	2%	-19%	2%	-13%	3%	x
O=C(CSc1nnc(CNc2ccc(F)cc2)n1CC1CCCO1)Nc1ccccc1 (stereo not given)	-2%	6%	21µM*	u	7%	-12
CN1C(=O)[C@H]2[C@@H](/C=C/c3ccccc3)N3C(=O)CN(Cc4ccc(-c5ccccc5)cc4)C(=O)[C@@]3(Cc3ccccc3)[C@H]2C1=O	u	-11%	u	u	x	u
N#CC(C(=O)NCc1ccccc1)c1nc2ccccc2nc1N1CCCC1 (stereo not given)	386%	17%	u	u	2%	9
CN(C)S(=O)(=O)c1cccc(C(=O)OCC(=O)c2c(N)n(C)c(=O)n(C)c2=O)c1	-2%	-13%	12%	-4%	5%	37
Cn1cc(C(C[N+](=O)[O-])c2ccccc2)c2ccccc21 (stereo not given)	u	-11%	u	u	x	52
COc1ccc(-n2cc(C(=O)NCCc3cc(OC)ccc3OC)c3ccccc3c2=O)cc1	u	-16%	16µM*	21µM*	12%	x
C=CCn1c(-c2cc(-c3ccccc3)sc2N)n[nH]c1=S	5%	0%	11%	u	11%	13
COc1ccc(-c2oc3ccc(N4CCOCC4)cc3c2C#CCO)cc1	15%	-47%	u	u	x	-23
CC(=O)c1cc2c(cc1NS(=O)(=O)c1ccccc1Br)OCO2	-11%	-26%	-7%	-27%	9%	11
O=c1c(-c2ccc3c(c2)OCCO3)coc2c(CN3CCOCC3)c(O)ccc12	0%	-11%	-22%	u	6%	-8
Cc1ccc(-n2c(C)cc(/C=c3/sc4nc5ccccc5n4c3=O)c2C)cc1	-10%	0%	16µM*	9.2µM*	-7%	-9
CC(=O)c1ccc(N2CCN(S(=O)(=O)c3c(C)nc4sc(C)cn4c3=O)CC2)cc1	26%	-10%	4%	-11%	-5%	x
COc1ccc(S(=O)(=O)N2CCCCCC2)cc1C(=O)N1CCN(c2ccccc2O)CC1	-7%	-15%	15µM*	u	2%	-7

Screening results: PubChem, National Center for Advancing Translational Sciences (NCATS)
